Compounds without any hit were thinned out: in the full panel of roughly 83,000, 20% have a hit.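 Interpretation: 100, growth as untreated; towards 0, rising growth inhibition; 0, no net growth; 0 to -100, cell death. Compounds scoring below 10 were considered active.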 Activity calls are given as the source filed them.
Legend:
Experiment in all cases: NCI-60 one-dose screen, 48 h (100 = growth as untreated, 0 = no growth, -100 = all killed)
Conditions in all cases: 10 µM unless noted
HCT-15 colon = tested on: HCT-15 colon
HT29 colon = tested on: HT29 colon
SNB-75 CNS = tested on: SNB-75 CNS
SNB-19 CNS = tested on: SNB-19 CNS
U251 CNS = tested on: U251 CNS
PC-3 prostate = tested on: PC-3 prostate
SK-MEL-5 melanoma = tested on: SK-MEL-5 melanoma
UACC-62 melanoma = tested on: UACC-62 melanoma
LOX IMVI melanoma = tested on: LOX IMVI melanoma
SK-MEL-28 melanoma = tested on: SK-MEL-28 melanoma
SK-MEL-2 melanoma = tested on: SK-MEL-2 melanoma
EKVX NSCLC = tested on: EKVX NSCLC
SN12C renal = tested on: SN12C renal
UO-31 renal = tested on: UO-31 renal
TK-10 renal = tested on: TK-10 renal
ACHN renal = tested on: ACHN renal
CAKI-1 renal = tested on: CAKI-1 renal
A498 renal = tested on: A498 renal
CCRF-CEM leukemia = tested on: CCRF-CEM leukemia
MOLT-4 leukemia = tested on: MOLT-4 leukemia

Measured: growth

COc1ccc(-c2ccc(-c3ccc(C(=N)N)cn3)s2)cc1
active: CCRF-CEM leukemia 4.28%
inactive: HCT-15 colon 19.9% | HT29 colon 16.1% | SNB-75 CNS 105% | SNB-19 CNS 88.6% | U251 CNS 15.3% | PC-3 prostate 65.5% | SK-MEL-5 melanoma 85% | UACC-62 melanoma 101% | LOX IMVI melanoma 55% | SK-MEL-28 melanoma 109% | SK-MEL-2 melanoma 104% | EKVX NSCLC 95.6% | SN12C renal 86.7% | UO-31 renal 81.2% | TK-10 renal 109% | ACHN renal 92% | CAKI-1 renal 87.9% | A498 renal 98.8% | MOLT-4 leukemia 49.1%

O=C(OC[C@@H]1CO1)c1cccc2c(=O)c3ccccc3[nH]c12
active: HCT-15 colon -5.09% | HT29 colon -7.33% | SNB-75 CNS -88.2% | SNB-19 CNS -7.9% | U251 CNS -15.7% | PC-3 prostate -21.1% | SK-MEL-5 melanoma -90.9% | UACC-62 melanoma -89.2% | LOX IMVI melanoma -78.1% | SK-MEL-28 melanoma -62.6% | SK-MEL-2 melanoma -70.8% | EKVX NSCLC -16.8% | SN12C renal -46.9% | UO-31 renal -20.7% | TK-10 renal -6.41% | ACHN renal -41.2% | CAKI-1 renal -13.2% | A498 renal -44.4% | CCRF-CEM leukemia 2.83% | MOLT-4 leukemia 1.32%

Oc1c(Cl)cc(Cl)c2ccc(Cn3cc(-c4cccc(C(F)(F)F)c4)nn3)nc12
inactive: HCT-15 colon 40.5% | HT29 colon 89.2% | SNB-75 CNS 70% | SNB-19 CNS 95.6% | U251 CNS 93.6% | PC-3 prostate 83.1% | SK-MEL-5 melanoma 98.2% | UACC-62 melanoma 82.1% | LOX IMVI melanoma 23.7% | SK-MEL-28 melanoma 75.9% | SK-MEL-2 melanoma 93.8% | EKVX NSCLC 80.1% | SN12C renal 84.6% | UO-31 renal 73.4% | TK-10 renal 99.7% | ACHN renal 47.9% | CAKI-1 renal 31.1% | A498 renal 91.1%
active: CCRF-CEM leukemia 6.72% | MOLT-4 leukemia 3.08%

CCN(CC)c1ccc(/C=N/NC(=O)c2ccc(Nc3ccnc(C(F)(F)F)c3)cc2)c(O)c1
active: HT29 colon 0.587% | SK-MEL-5 melanoma -50.6% | UACC-62 melanoma 5.86% | LOX IMVI melanoma -25.4% | UO-31 renal 4.15% | ACHN renal 7.21% | CAKI-1 renal 7.86%
inactive: HCT-15 colon 19.6% | SNB-75 CNS 37.1% | SNB-19 CNS 15.5% | U251 CNS 14% | PC-3 prostate 19.6% | SK-MEL-28 melanoma 47.4% | SK-MEL-2 melanoma 56.8% | EKVX NSCLC 11.2% | SN12C renal 24.4% | TK-10 renal 43.5% | A498 renal 44.3% | CCRF-CEM leukemia 25.5% | MOLT-4 leukemia 103%

CCOC(=O)C1CCN(c2ccc(N3C[C@@H](CNCc4ccc(C(=N)N)cc4)OC3=O)cc2)CC1
inactive: HCT-15 colon 102% | HT29 colon 105% | SNB-75 CNS 83.8% | SNB-19 CNS 98.9% | U251 CNS 104% | PC-3 prostate 94.4% | SK-MEL-5 melanoma 103% | UACC-62 melanoma 97.3% | LOX IMVI melanoma 96.4% | SK-MEL-28 melanoma 105% | SK-MEL-2 melanoma 112% | EKVX NSCLC 99.4% | SN12C renal 97.6% | UO-31 renal 77.8% | TK-10 renal 97.5% | ACHN renal 102% | CAKI-1 renal 89.4% | A498 renal 108% | CCRF-CEM leukemia 98.5% | MOLT-4 leukemia 101%

CCOC(=O)C1=C(C)N=C2SC=C(c3ccccc3)N2[C@H]1c1cn[nH]c1-c1ccc(Cl)cc1
active: LOX IMVI melanoma 5.54% | UO-31 renal -33% | CAKI-1 renal -15.1% | CCRF-CEM leukemia -19.8% | MOLT-4 leukemia -7.33%
inactive: HCT-15 colon 24.6% | HT29 colon 36.8% | SNB-75 CNS 73.8% | SNB-19 CNS 59.2% | U251 CNS 31.2% | PC-3 prostate 34.7% | SK-MEL-5 melanoma 49.7% | UACC-62 melanoma 36.2% | SK-MEL-28 melanoma 75.2% | SK-MEL-2 melanoma 65.6% | EKVX NSCLC 72.3% | SN12C renal 48.8% | TK-10 renal 63.3% | ACHN renal 41.1% | A498 renal 68.8%

COc1cc2c(c(OC)c1OC)C(=O)N[C@@H]1[C@@H](O)[C@@H](O)[C@H](O)C[C@@H]21
inactive: HCT-15 colon 104% | HT29 colon 107% | SNB-75 CNS 102% | SNB-19 CNS 99% | U251 CNS 98.9% | PC-3 prostate 96.5% | SK-MEL-5 melanoma 104% | UACC-62 melanoma 94.1% | LOX IMVI melanoma 97.7% | SK-MEL-28 melanoma 111% | SK-MEL-2 melanoma 117% | EKVX NSCLC 103% | SN12C renal 104% | UO-31 renal 87.1% | TK-10 renal 98.5% | ACHN renal 99.7% | A498 renal 112% | CCRF-CEM leukemia 104% | MOLT-4 leukemia 104%

C[C@@H]1CC[C@@]2(OC1)O[C@H]1C[C@H]3[C@@H]4CC=C5C[C@@H](O[C@@H]6O[C@H](CO)[C@@H](O[C@@H]7O[C@@H](CO)[C@H](O)[C@H]7O)[C@H](O)[C@H]6O[C@@H]6O[C@@H](C)[C@H](O)[C@@H](O)[C@H]6O)CC[C@]5(C)[C@H]4CC[C@]3(C)[C@H]1[C@@H]2C
active: HCT-15 colon -84.8% | HT29 colon -61.2% | SNB-75 CNS -94.3% | SNB-19 CNS -81.7% | U251 CNS -97.7% | PC-3 prostate -90.2% | SK-MEL-5 melanoma -89.7% | UACC-62 melanoma -98% | LOX IMVI melanoma -96.7% | SK-MEL-28 melanoma -96.9% | SK-MEL-2 melanoma -87% | EKVX NSCLC -66.6% | SN12C renal -97.4% | UO-31 renal -99.5% | TK-10 renal -81.2% | ACHN renal -98.3% | CAKI-1 renal -93.4% | A498 renal -95.6% | CCRF-CEM leukemia -74.2% | MOLT-4 leukemia -60%

Reference: PubChem BioAssay (NCI)
